Test results from PubChem BioAssay (NCI).
Compounds without any hit were thinned out: in the full panel of roughly 83,000, 20% have a hit.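 Each cell line was grown in a 96-well plate and treated with one concentration of compound for 48 hours. Values below 10 were considered active.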 The source made the active and inactive calls.

Key:
Assay in all cases: NCI-60 one-dose screen, 48 h (100 = growth as untreated, 0 = no growth, -100 = all killed)
Conditions in all cases: 10 µM unless noted
T-47D breast = tested on: T-47D breast
BT-549 breast = tested on: BT-549 breast
MDA-MB-435 melanoma = tested on: MDA-MB-435 melanoma
SW-620 colon = tested on: SW-620 colon
MCF7 breast = tested on: MCF7 breast
HCT-116 colon = tested on: HCT-116 colon
HCC-2998 colon = tested on: HCC-2998 colon

Measured: growth

O=C1c2c(c3c4cccnc4[nH]c3c3ccc4ccccc4c23)C(=O)N1CCN1CCOCC1
inactive: T-47D breast 65.5% | BT-549 breast 65.6% | MDA-MB-435 melanoma 67.7% | SW-620 colon 47.1% | MCF7 breast 15.9% | HCT-116 colon 58.1% | HCC-2998 colon 82%

CCNC(=O)Oc1ccc(/C(=C(/C)c2ccc(Cl)cc2)c2ccc(OCCN(C)C)cc2)cc1
inactive: T-47D breast 54.8% | BT-549 breast 77% | MDA-MB-435 melanoma 91.6% | SW-620 colon 82.2% | MCF7 breast 18.1% | HCT-116 colon 43% | HCC-2998 colon 81.2%

O=C(COc1cccc2cccnc12)Nc1ccc(C(=O)/C=C/c2ccc(Cl)cc2)cc1
active: HCT-116 colon 5.25%
inactive: T-47D breast 74.8% | BT-549 breast 87.9% | MDA-MB-435 melanoma 92.6% | SW-620 colon 93.6% | MCF7 breast 17.1% | HCC-2998 colon 102%

CSc1ccc(/C(=N/N=C(N)N)c2ccccc2)cc1
active: MDA-MB-435 melanoma -18% | HCC-2998 colon 9.99%
inactive: T-47D breast 70.9% | BT-549 breast 53.8% | SW-620 colon 25.7% | MCF7 breast 11.7% | HCT-116 colon 13%

O=C(/C=C/c1cccc(O)c1)c1ccc(O)cc1
inactive: T-47D breast 62.6% | BT-549 breast 86.5% | MDA-MB-435 melanoma 65.5% | SW-620 colon 49.2% | MCF7 breast 37.3% | HCT-116 colon 33.8% | HCC-2998 colon 110%

Nc1ccc(-c2nnc(SCc3ccc(O)c4ncccc34)n2-c2ccccc2)cc1
active: MCF7 breast 5.58% | HCT-116 colon 8.87%
inactive: T-47D breast 15.2% | BT-549 breast 18.5% | MDA-MB-435 melanoma 14.8% | SW-620 colon 19.2% | HCC-2998 colon 29.1%

COc1cc(/C=N/n2cnc3oc(-c4ccccc4)cc3c2=N)cc(CN2CCCCC2)c1O
active: T-47D breast -33.1% | BT-549 breast -55.4% | MDA-MB-435 melanoma -91.8% | SW-620 colon -70% | MCF7 breast -80.5% | HCT-116 colon -89.1% | HCC-2998 colon -46.8%

COc1ccc(Cn2cc3c(c2-c2ccccc2)CCCc2cnoc2-3)cc1
active: MDA-MB-435 melanoma -11.2%
inactive: T-47D breast 56.4% | BT-549 breast 77.3% | SW-620 colon 28.2% | MCF7 breast 22.9% | HCT-116 colon 28.8% | HCC-2998 colon 87.9%

COc1ccc(NC(=O)[C@H](C)N)cc1C(=O)Nc1cccc(-c2cc(=O)c3c(OC)c(OC)c(OC)cc3o2)c1
inactive: T-47D breast 41% | BT-549 breast 78.4% | MDA-MB-435 melanoma 82.1% | SW-620 colon 94% | MCF7 breast 57.8% | HCT-116 colon 75% | HCC-2998 colon 65.2%

Clc1ccc(-c2csc(N/N=C/c3nc4ccccc4n3C3CC3)n2)cc1
inactive: T-47D breast 111% | BT-549 breast 103% | MDA-MB-435 melanoma 98.9% | SW-620 colon 107% | MCF7 breast 94.2% | HCT-116 colon 96.3% | HCC-2998 colon 105%

O=C(NNc1nc2cc(F)cc(F)c2n2cccc12)c1ncccn1
inactive: BT-549 breast 20.6% | MDA-MB-435 melanoma 24.6% | SW-620 colon 21.6% | HCT-116 colon 20.1% | HCC-2998 colon 51.9%
active: T-47D breast 3.06% | MCF7 breast 9.91%

C#C[C@]1(O)CC[C@H]2[C@@H]3CC=C4c5sc(Nc6ccc(OC)nc6)nc5CC[C@]4(C)[C@H]3CC[C@@]21C
active: SW-620 colon -20.8% | MCF7 breast 4.25% | HCT-116 colon -48.6%
inactive: T-47D breast 21.2% | BT-549 breast 33.3% | MDA-MB-435 melanoma 48.1% | HCC-2998 colon 65.5%

O=C1c2c(c3c4cc(Br)ccc4[nH]c3c3ccc4ccccc4c23)C(=O)N1CCN1CCCCC1
active: MDA-MB-435 melanoma -41.8% | MCF7 breast -35.6% | HCT-116 colon -61.8% | HCC-2998 colon 2.69%
inactive: T-47D breast 43.3% | BT-549 breast 91% | SW-620 colon 10.5%

COC[C@@]1(C)CC[C@]2(C)CC[C@]3(C)C(=CC[C@@H]4[C@@]5(C)CCCNC(C)(C)[C@@H]5CC[C@]43C)C2C1 (some centres not stated)
inactive: T-47D breast 70.5% | BT-549 breast 87.4% | MDA-MB-435 melanoma 44.2% | SW-620 colon 53.2% | MCF7 breast 23.9% | HCT-116 colon 40.1% | HCC-2998 colon 58.8%

COc1cc2c3c(n(CCCN4CCCC4)c(=O)c2cc1OC)-c1cc2c(cc1C3=O)OCO2
inactive: T-47D breast 78.3% | BT-549 breast 82.3% | HCC-2998 colon 42.2%
active: MDA-MB-435 melanoma -12.5% | SW-620 colon -63.1% | MCF7 breast -71.7% | HCT-116 colon -84%

C(=C(\C1=NCCN1)n1cnc2ccccc21)/c1ccc2ccccc2c1
inactive: T-47D breast 57.1% | BT-549 breast 48.5% | MDA-MB-435 melanoma 25.7% | SW-620 colon 67.9% | MCF7 breast 30.4% | HCT-116 colon 67.1% | HCC-2998 colon 71.5%

CC1CCc2c(sc3nc(SCC(=O)N/N=C/c4ccc(Cl)cc4)n(-c4ccccc4)c(=O)c23)C1 (configuration not stated)
inactive: T-47D breast 103% | BT-549 breast 99.6% | MDA-MB-435 melanoma 101% | SW-620 colon 107% | MCF7 breast 90.5% | HCT-116 colon 89.7% | HCC-2998 colon 112%

O=c1oc2ccc(-c3ccc(F)cc3F)cc2c(=O)n1-c1ccc(F)c(F)c1
active: T-47D breast 9.12% | BT-549 breast -2.01% | MDA-MB-435 melanoma 3.43% | MCF7 breast 2.02% | HCT-116 colon 6.87%
inactive: SW-620 colon 12.7% | HCC-2998 colon 14.5%

CCOC(=O)c1c(Nc2ccccc2)nn2c(-c3ccc(Br)cc3)ccnc12
inactive: T-47D breast 41.3% | BT-549 breast 104% | MDA-MB-435 melanoma 80.3% | SW-620 colon 78.4% | MCF7 breast 80.9% | HCT-116 colon 42.5% | HCC-2998 colon 87.1%

Cc1cc(=O)n2nc(-c3cn(C)c4ccc(Cl)cc34)sc2n1
inactive: T-47D breast 50.8% | BT-549 breast 108% | MDA-MB-435 melanoma 99% | SW-620 colon 97.6% | MCF7 breast 14.5% | HCT-116 colon 86.3% | HCC-2998 colon 102%

C#CCOc1ccc(C(Nc2ccc(OC)cc2)c2nnnn2C2CCCCC2)cc1 (configuration not stated)
inactive: T-47D breast 94.1% | BT-549 breast 99.6% | MDA-MB-435 melanoma 101% | SW-620 colon 98.3% | MCF7 breast 91.7% | HCT-116 colon 88.7% | HCC-2998 colon 101%

O=c1[nH]c(CNc2ccc(NCc3c(-c4ccccc4)no[n+]3[O-])cc2)nc2c1cnn2-c1ccccc1
inactive: T-47D breast 42.5% | BT-549 breast 62.1% | MDA-MB-435 melanoma 77.8% | SW-620 colon 92.8% | MCF7 breast 50.1% | HCT-116 colon 49.6% | HCC-2998 colon 84.4%

COc1ccc(-c2nc(SCC(C)C)nc(N/N=C\c3cccc([N+](=O)[O-])c3)c2C#N)cc1
inactive: T-47D breast 64% | BT-549 breast 64.1% | MDA-MB-435 melanoma 67.3% | SW-620 colon 56.9% | MCF7 breast 61.6% | HCT-116 colon 30.1% | HCC-2998 colon 80.3%

N/C(=N\c1nc2c(Cl)cccc2s1)C(Cl)(Cl)Cl
inactive: T-47D breast 42.4% | BT-549 breast 111% | MDA-MB-435 melanoma 89.1% | SW-620 colon 82.5% | MCF7 breast 49.3% | HCT-116 colon 69.7% | HCC-2998 colon 72.9%

COC1=C(c2ccccc2)C(=O)C(OC)=C(c2ccccc2)C1=O
inactive: T-47D breast 60.9% | BT-549 breast 104% | MDA-MB-435 melanoma 93.7% | SW-620 colon 98.8% | MCF7 breast 85.2% | HCT-116 colon 96.3% | HCC-2998 colon 94.4%

Cc1ccc(-c2csc(N/N=C/c3nc4ccccc4n3C3CC3)n2)cc1
inactive: BT-549 breast 73.1% | MDA-MB-435 melanoma 92.4% | MCF7 breast 50.2% | HCT-116 colon 89.3% | HCC-2998 colon 90%
active: T-47D breast -50.9% | SW-620 colon -72%

CCCCCCNC(=O)Oc1ccc(/C(=C(\C)c2ccc(OC)cc2)c2ccc(OCCN(C)C)cc2)cc1
inactive: T-47D breast 68.1% | BT-549 breast 85.1% | MDA-MB-435 melanoma 87.7% | SW-620 colon 83.6% | MCF7 breast 23.6% | HCT-116 colon 37.2% | HCC-2998 colon 88.3%

COc1ccc(-c2ccc3c4c(cccc24)C(=O)N(N2C(=O)c4cccc5cccc(c45)C2=O)C3=O)cc1
inactive: T-47D breast 98% | BT-549 breast 106% | MDA-MB-435 melanoma 98.8% | SW-620 colon 96.2% | MCF7 breast 15.6% | HCT-116 colon 96.8% | HCC-2998 colon 114%

Cc1ccc(NC(=O)c2ccc(CN3CCN(C)CC3)c(C(F)(F)F)c2)cc1Oc1ccc(-c2[nH]nc3ncnc(N)c23)cc1
inactive: T-47D breast 101% | BT-549 breast 105% | MDA-MB-435 melanoma 71.5% | SW-620 colon 24.3% | MCF7 breast 54% | HCC-2998 colon 111%
active: HCT-116 colon 8.72%

C/C(=N\NC(=O)CSc1nc2sc3c(c2c(=O)n1-c1ccccc1)CCC(C)C3)c1ccc(Cl)cc1 (configuration not stated)
inactive: T-47D breast 46.4% | BT-549 breast 36.8% | MDA-MB-435 melanoma 30.1% | SW-620 colon 31.6% | MCF7 breast 14% | HCT-116 colon 26.6% | HCC-2998 colon 45.4%

O=C1Nc2ccc(Cl)cc2/C1=C/c1ccc(OCc2ccc(F)cc2)cc1
inactive: T-47D breast 102% | BT-549 breast 107% | MDA-MB-435 melanoma 93% | SW-620 colon 102% | MCF7 breast 84.6% | HCT-116 colon 88.5% | HCC-2998 colon 102%
